Sfp PPTase inh – inhibitors of Bacillus subtilis Sfp phosphopantetheinyl transferase; Q9F4F7; Biochemical Sfp PPTase activity, qHTS; Potency, µM, hits mostly inhibitors; hit rate 3.5% among 310,000;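 note: the enzyme is Sfp with the accession as filed and its product quenches rhodamine fluorescence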
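Step 1, compound plus 15 nM Sfp-PPTase, 15 min, room temperature. Step 2, add rhodamine-CoA (5 uM) and BHQ-2-YbbR (12.5 uM). Step 3, read 525/598 nm fluorescence at 0 and 30 min.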
G9a inh – inhibitors of human histone lysine methyltransferase G9a | G9a H3K9 monomethylation, AlphaScreen, 2 h | Potency, µM (highest dose often 102 µM), hits mostly inhibitors | hit rate 8.8% among 350,000; note: nearly all actives have a fitted effect of over 75% in size
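Chemiluminescent proximity detection of H3K9 monomethylation, read after 10 min bead incubation in the dark. Reaction: 20 nM G9a, 500 nM biotin-H3K9 peptide, 20 uM SAM cofactor, 2 h, room temperature, following 15 min enzyme-compound preincubation.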
HP1b binding inh – inhibitors of HP1-beta chromodomain binding to methylated histone tails. Potency, µM (highest dose often 114 µM), actives largely listed as inhibitors. hit rate 0.56% among 390,000. AID 540317. AlphaScreen HP1-beta / biotin-H3K9me3 peptide binding; note: nearly all actives have a fitted effect of over 70% in size
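AlphaScreen: HP1-beta (50 nM) preformed 30 min with biotin-H3(1-18)K9me3 peptide (50 nM) in PBS pH 7.4, 0.01% Tween-20. Compound added for 30 min at RT, then streptavidin donor/nickel chelate acceptor beads (10 ug/mL) for 30 min.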
JMJD2A Tudor inh – inhibitors of human JMJD2A Tudor domain; hit rate 4.4% among 390,000; AlphaScreen JMJD2A-Tudor / H3K4me3 peptide binding; Potency, µM (titrated, usually from 114 µM), most hits filed as inhibitors; O75164; note: nearly all actives have a fitted effect of over 50% in size
BAZ2B inh – inhibitors of human BAZ2B bromodomain. hit rate 4.4% among 360,000. Q9UIF8. AlphaScreen BAZ2B-H3K14Ac peptide displacement. Potency, µM (titrated, usually from 114 µM), hits mostly inhibitors; note: nearly all actives have a fitted effect of over 60% in size
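BAZ2B 50 nM plus b-H3(5-23)K14Ac 50 nM, PBS pH 7.4/0.01% Tween-20, 30 min RT; compound added (max 110 uM), 30 min RT; streptavidin donor/Ni-chelate acceptor beads 10 ug/mL final, 20 min dark; AlphaScreen read.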
Numbers stand for hits; [ ] = remark or other dose. This is a sample that favours compounds with a hit; in the whole collection about 12% have one here. Calls come from the whole dose curve; as a rule, active = well fitted curve in the direction sought with a large enough effect; inconclusive = small, poorly fitted or top-dose-only effect, or another doubt; inactive = no such curve, though single readings can be large; an effect the other way counts as inactive or inconclusive.

Cc1ccccc1NC(=O)CC(NCc1cccnc1)C(=O)O (stereo not drawn) was read as G9a inh inconclusive, HP1b binding inh inactive, JMJD2A Tudor inh inactive and BAZ2B inh inactive.
For O=c1oc2ccccc2nc1/C=C(\O)c1ccccc1 the results were Sfp PPTase inh inconclusive, HP1b binding inh inactive, JMJD2A Tudor inh inactive and BAZ2B inh inconclusive.
For Cc1ccc(NC(=S)Nc2ccccn2)c(C)c1 the results were Sfp PPTase inh inactive, G9a inh inconclusive, HP1b binding inh inactive, JMJD2A Tudor inh inactive and BAZ2B inh inactive.
Screening COC(=O)c1cn(NC(=O)c2cnccn2)c(=O)c2ccccc12 returned Sfp PPTase inh inactive, G9a inh inconclusive, HP1b binding inh inactive, JMJD2A Tudor inh 11µM and BAZ2B inh 7.1µM.
COc1ccc(-n2c(COc3ccc(C)cc3)nnc2SCC(N)=O)cc1 was read as Sfp PPTase inh inactive, G9a inh 32µM, HP1b binding inh inactive, JMJD2A Tudor inh inactive and BAZ2B inh inactive.
Screening Cc1ccccc1C(=O)NCCCNC(=O)c1ccccn1 returned Sfp PPTase inh inactive, G9a inh 50µM, HP1b binding inh inactive, JMJD2A Tudor inh inactive and BAZ2B inh inactive.
For Nc1ncc(S(=O)(=O)NCc2ccccc2F)cn1 the results were G9a inh inactive, HP1b binding inh inactive, JMJD2A Tudor inh inactive and BAZ2B inh inactive.
`COc1ccccc1C(=O)N1CCN(C2CCN(Cc3ccccc3)CC2)CC1` gave Sfp PPTase inh inactive, G9a inh 10µM, HP1b binding inh inconclusive, JMJD2A Tudor inh 7.9µM and BAZ2B inh 56µM.
O=c1cc(CSc2nnnn2-c2ccc(O)cc2)nc2sccn12 was read as Sfp PPTase inh inactive, G9a inh inconclusive, HP1b binding inh inactive, JMJD2A Tudor inh inactive and BAZ2B inh inconclusive.
`CC1CCCN(Cc2cn3c(-c4cccc(Br)c4)nnc3s2)C1` (stereo not drawn) gave G9a inh inactive, HP1b binding inh inactive, JMJD2A Tudor inh inactive and BAZ2B inh inactive.
For Cc1cc(=O)n2nc(N3CCCC(C(=O)NCc4ccco4)C3)sc2n1 (stereo not drawn) the results were Sfp PPTase inh inactive, G9a inh inactive[12.7 µM], HP1b binding inh inactive, JMJD2A Tudor inh inactive and BAZ2B inh inactive.
COc1ccc(C(C(=O)NCc2ccccc2)N(Cc2cccnc2)C(=O)c2snc(C(N)=O)c2N)cc1OC (stereo not drawn) was read as Sfp PPTase inh inactive, G9a inh inactive, HP1b binding inh inactive, JMJD2A Tudor inh inactive and BAZ2B inh inactive.
COc1ccccc1CNCc1cc(=O)oc2c(C)c(C)ccc12 was read as Sfp PPTase inh inactive, G9a inh inactive, HP1b binding inh inactive, JMJD2A Tudor inh inactive and BAZ2B inh inactive.
For Cc1cc(Cl)ccc1NC(=S)Nc1ccccn1 the results were Sfp PPTase inh inactive, G9a inh inactive, HP1b binding inh inactive, JMJD2A Tudor inh inactive and BAZ2B inh inactive.
Fc1ccc(C2CC(c3ccccc3)Nc3ncnn32)cc1 (stereo not drawn) was read as Sfp PPTase inh inactive, G9a inh inconclusive, HP1b binding inh inactive, JMJD2A Tudor inh inactive and BAZ2B inh inactive.
For Cn1c(C(=O)NCCCN2CCN(c3ccccc3F)CC2)cc2c(=O)n(C)c3ccccc3c21 the results were Sfp PPTase inh inactive, G9a inh 50.1µM, HP1b binding inh inactive, JMJD2A Tudor inh inconclusive and BAZ2B inh inactive.
COc1ccccc1C1=NNC(=NCc2ccccc2)SC1 was read as Sfp PPTase inh inactive, G9a inh inconclusive, HP1b binding inh inactive, JMJD2A Tudor inh inactive and BAZ2B inh inactive.
O=c1[nH]c(-c2ccc(-c3cccc(Cl)c3)o2)nc2ccccc12 was read as HP1b binding inh inactive and JMJD2A Tudor inh inconclusive.
N=C1c2ccccc2CN1c1ccc(N2CCOCC2)c(S(=O)(=O)Nc2ccc(Cl)cc2)c1 was read as Sfp PPTase inh 10µM and BAZ2B inh inconclusive.
`CCOc1ccc2nc(Cl)c(C3CC(c4ccc(C)cc4)=NN3C(=O)CCC(=O)O)cc2c1` (stereo not drawn) gave G9a inh inactive, HP1b binding inh inactive, JMJD2A Tudor inh 79.4µM and BAZ2B inh inconclusive.
`Cc1ccc(-n2[nH]c(C)c(CCC#N)c2=O)cc1` gave Sfp PPTase inh inactive, G9a inh inactive, HP1b binding inh inactive, JMJD2A Tudor inh inactive and BAZ2B inh inactive.
Screening CCC(COC)Oc1cc(NCc2ccccc2)c2ncn(C(C)C)c2c1 (stereo not drawn) returned G9a inh inactive[0.501 µM], HP1b binding inh inactive, JMJD2A Tudor inh 50µM and BAZ2B inh 50µM.
